This note sets out measurements from the supplement of paper PMC12645437, “Orthogonal IMiD-Degron Pairs Induce Selective Protein Degradation in Cells” (ACS Chemical Biology, 2025).

In all, about 8,300 sequences were measured (“log2 fold change of degron read counts, EGFP-low vs EGFP+ sorted cells (limma voom), compound-induced degradation”: median about -1.1, highest 2% from about 3.2 on). This excerpt belongs to a sample that is enriched for the highest values.

The target in this experiment is T1, CRBN, Q96SW2.
T1 chain: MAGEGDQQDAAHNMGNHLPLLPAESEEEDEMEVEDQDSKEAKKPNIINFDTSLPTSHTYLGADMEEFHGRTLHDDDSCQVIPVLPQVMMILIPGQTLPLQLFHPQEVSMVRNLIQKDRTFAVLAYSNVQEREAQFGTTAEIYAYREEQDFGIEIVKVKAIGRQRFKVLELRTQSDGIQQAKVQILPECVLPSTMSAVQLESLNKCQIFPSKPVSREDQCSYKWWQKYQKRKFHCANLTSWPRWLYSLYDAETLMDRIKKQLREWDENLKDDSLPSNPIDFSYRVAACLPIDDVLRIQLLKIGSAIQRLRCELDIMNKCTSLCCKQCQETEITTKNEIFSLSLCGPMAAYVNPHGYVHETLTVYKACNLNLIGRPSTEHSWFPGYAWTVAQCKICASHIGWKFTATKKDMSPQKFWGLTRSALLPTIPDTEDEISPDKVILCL
The experiment is described as follows: log2 fold change of degron read counts, EGFP-low vs EGFP+ sorted cells (limma voom), compound-induced degradation; higher = more compound-induced degradation of the degron-EGFP fusion; degrons are variants of IKZF1/3 zinc finger 2; compound dose not given here. Conditions: Jurkat, 18 h.

Setting [1] is: compound: compound 19 (5-tert-butyl-thalidomide).
[2] abbreviates: compound: compound 22 (5-morpholino-thalidomide).
[3] abbreviates: compound: compound 33 (diphenyl IMiD analogue).
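Note: pooled lentiviral library of zinc finger degron-EGFP fusions in mCherry-positive Jurkat cells, FACS-sorted after compound exposure, with degron abundance counted by next-generation sequencing.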

As to LDCEICGFLCTQKGNLLRHIKL [46L_47D_49E_50I_52G_53F_54L_55C_67L_, Q9UKT9], the “log2 fold change of degron read counts” value under setting [1] is -0.807, the “log2 fold change of degron read counts” value under setting [2] was -1.38, the “log2 fold change of degron read counts” value under setting [3] is -0.989 and the “log2 fold change of degron read counts” value (compound: thalidomide) was -0.479.

For FACPQCGAFFTQKGNLLRHIKL [46F_47A_49P_50Q_52G_53A_54F_55F_67L_, Q9UKT9], the “log2 fold change of degron read counts” value is, setting by setting: under setting [1], -0.715; under setting [2], -2.49; under setting [3], -1.05; (compound: thalidomide) -1.87.

FWCNQCGAEFTQKGNLLRHIKL [46F_47W_49N_50Q_52G_53A_54E_55F_67L_, Q9UKT9]: the “log2 fold change of degron read counts” value is -1.48 under setting [1], -2.56 under setting [2], -2.24 under setting [3] and -2.85 (compound: thalidomide).

For the sequence FGCEICGRGFTQKGNLLRHIKL [46F_47G_49E_50I_52G_53R_54G_55F_67L_, Q9UKT9], the “log2 fold change of degron read counts” value under setting [1] is -1.02, the “log2 fold change of degron read counts” value under setting [2] was -2.46, the “log2 fold change of degron read counts” value under setting [3] was -2.04 and the “log2 fold change of degron read counts” value (compound: thalidomide) is -2.19.

LGCEICGFCCTQKGNLLRHIKL [46L_47G_49E_50I_52G_53F_54C_55C_67L_, Q9UKT9]: the “log2 fold change of degron read counts” value runs as follows: under setting [1], -0.15; under setting [2], -0.36; under setting [3], -0.974; (compound: thalidomide) -0.994.

With FKCEVCGAHFTQKGNLLRHIKL [46F_47K_49E_50V_52G_53A_54H_55F_67L_, Q9UKT9], the “log2 fold change of degron read counts” value was -2.01 under setting [1], -3.17 under setting [2], -2.55 under setting [3] and -1.68 (compound: thalidomide).

Regarding LNCPICGFNCTQKGNLLRHIKL [46L_47N_49P_50I_52G_53F_54N_55C_67L_, Q9UKT9], the “log2 fold change of degron read counts” value reads like this: under setting [1], 0.0324; under setting [2], -0.534; under setting [3], -0.051; (compound: thalidomide) 0.589.

For the sequence FTCEVCGAMFTQKGNLLRHIKL [46F_47T_49E_50V_52G_53A_54M_55F_67L_, Q9UKT9], the “log2 fold change of degron read counts” value under setting [1] was -0.151, the “log2 fold change of degron read counts” value under setting [2] amounted to 0.976, the “log2 fold change of degron read counts” value under setting [3] was found to be 1.67 and the “log2 fold change of degron read counts” value (compound: thalidomide) was 1.62.

Consider FCCEVCGAMFTQKGNLLRHIKL [46F_47C_49E_50V_52G_53A_54M_55F_67L_, Q9UKT9], for which the “log2 fold change of degron read counts” value under setting [1] was found to be 1.54, the “log2 fold change of degron read counts” value under setting [2] turned out to be 1.34, the “log2 fold change of degron read counts” value under setting [3] was found to be 1.7 and the “log2 fold change of degron read counts” value (compound: thalidomide) amounted to 0.852.

Regarding FWCEVCGAMFTQKGNLLRHIKL [46F_47W_49E_50V_52G_53A_54M_55F_67L_, Q9UKT9], the “log2 fold change of degron read counts” value under setting [1] was 3.14, the “log2 fold change of degron read counts” value under setting [2] turned out to be 3.46, the “log2 fold change of degron read counts” value under setting [3] was determined as 2.23 and the “log2 fold change of degron read counts” value (compound: thalidomide) turned out to be 0.316.

For the sequence FQCNICGANFTQKGNLLRHIKL [46F_47Q_49N_50I_52G_53A_54N_55F_67L_, Q9UKT9], the “log2 fold change of degron read counts” value runs as follows: under setting [1], -0.813; under setting [2], 0.399; under setting [3], 1.05; (compound: thalidomide) 3.08.

As to FYCNQCGRCFTQKGNLLRHIKL [46F_47Y_49N_50Q_52G_53R_54C_55F_67L_, Q9UKT9], the “log2 fold change of degron read counts” value is -1.93 under setting [1], -2.09 under setting [2], -1.97 under setting [3] and -2.28 (compound: thalidomide).

In the case of LTCNQCGFKCTQKGNLLRHIKL [46L_47T_49N_50Q_52G_53F_54K_55C_67L_, Q9UKT9], the “log2 fold change of degron read counts” value by setting is: under setting [1], -2.23; under setting [2], -1.85; under setting [3], -2.34; (compound: thalidomide) -1.79.

On to FSCPICGRIFTQKGNLLRHIKL [46F_47S_49P_50I_52G_53R_54I_55F_67L_, Q9UKT9], for which the “log2 fold change of degron read counts” value reads like this: under setting [1], -0.412; under setting [2], -0.447; under setting [3], 1.06; (compound: thalidomide) 0.174.

FVCPICGAIFTQKGNLLRHIKL [46F_47V_49P_50I_52G_53A_54I_55F_67L_, Q9UKT9]: the “log2 fold change of degron read counts” value is -0.598 under setting [1], 0.358 under setting [2], 1.51 under setting [3] and 1.69 (compound: thalidomide).

As to FGCPICGAIFTQKGNLLRHIKL [46F_47G_49P_50I_52G_53A_54I_55F_67L_, Q9UKT9], the “log2 fold change of degron read counts” value reads like this: under setting [1], 3.81; under setting [2], 2.51; under setting [3], 2.55; (compound: thalidomide) 0.986.

For the sequence FKCPICGAIFTQKGNLLRHIKL [46F_47K_49P_50I_52G_53A_54I_55F_67L_, Q9UKT9], the “log2 fold change of degron read counts” value reads like this: under setting [1], -2.31; under setting [2], -3.23; under setting [3], -3.09; (compound: thalidomide) -1.63.

On to FGCPICGRIFTQKGNLLRHIKL [46F_47G_49P_50I_52G_53R_54I_55F_67L_, Q9UKT9], for which the “log2 fold change of degron read counts” value was 3.47 under setting [1], 1.77 under setting [2], 0.585 under setting [3] and -0.161 (compound: thalidomide).

On to FSCPICGAIFTQKGNLLRHIKL [46F_47S_49P_50I_52G_53A_54I_55F_67L_, Q9UKT9], for which the “log2 fold change of degron read counts” value is, setting by setting: under setting [1], 1.58; under setting [2], 1.34; under setting [3], 2.26; (compound: thalidomide) 0.935.

For FQCPICGAIFTQKGNLLRHIKL [46F_47Q_49P_50I_52G_53A_54I_55F_67L_, Q9UKT9], the “log2 fold change of degron read counts” value by setting is: under setting [1], -0.241; under setting [2], 3.26; under setting [3], 2.84; (compound: thalidomide) 3.79.

Consider FTCPICGRIFTQKGNLLRHIKL [46F_47T_49P_50I_52G_53R_54I_55F_67L_, Q9UKT9], for which the “log2 fold change of degron read counts” value is -1.75 under setting [1], -0.494 under setting [2], 0.959 under setting [3] and 1.17 (compound: thalidomide).

Take FYCPICGAIFTQKGNLLRHIKL [46F_47Y_49P_50I_52G_53A_54I_55F_67L_, Q9UKT9]: the “log2 fold change of degron read counts” value is, setting by setting: under setting [1], 2.75; under setting [2], 2.82; under setting [3], 1.86; (compound: thalidomide) 0.386.

On to FSCDVCGALFTQKGNLLRHIKL [46F_47S_49D_50V_52G_53A_54L_55F_67L_, Q9UKT9], for which the “log2 fold change of degron read counts” value was -1.17 under setting [1], -1.66 under setting [2], 0.461 under setting [3] and -2.2 (compound: thalidomide).

For FECEQCGAGFTQKGNLLRHIKL [46F_47E_49E_50Q_52G_53A_54G_55F_67L_, Q9UKT9], the “log2 fold change of degron read counts” value reads like this: under setting [1], -1.66; under setting [2], -2.94; under setting [3], -1.37; (compound: thalidomide) -1.37.

In the case of FRCSVCGHNFTQKGNLLRHIKL [46F_47R_49S_50V_52G_53H_54N_55F_67L_, Q9UKT9], the “log2 fold change of degron read counts” value runs as follows: under setting [1], -2.2; under setting [2], -2.6; under setting [3], -2.8; (compound: thalidomide) -2.89.

Regarding FICEICGHSFTQKGNLLRHIKL [46F_47I_49E_50I_52G_53H_54S_55F_67L_, Q9UKT9], the “log2 fold change of degron read counts” value was -3.27 under setting [1], -2.78 under setting [2], -2.2 under setting [3] and -2.17 (compound: thalidomide).

As to FCCDICGAEFTQKGNLLRHIKL [46F_47C_49D_50I_52G_53A_54E_55F_67L_, Q9UKT9], the “log2 fold change of degron read counts” value runs as follows: under setting [1], 0.189; under setting [2], -0.292; under setting [3], -0.603; (compound: thalidomide) -0.702.

As for FTCNQCGHTFTQKGNLLRHIKL [46F_47T_49N_50Q_52G_53H_54T_55F_67L_, Q9UKT9], the “log2 fold change of degron read counts” value is -3.38 under setting [1], -3.31 under setting [2], -3.66 under setting [3] and -2.92 (compound: thalidomide).
